Data reported in article PMC11006913.
Changes are numbered by the printed parent chain.

Key:
Assay in all cases: PBM; 200 nM protein, PBS
Settings in all cases: dsDNA, one strand shown
[1] = target: PITX2 (Homo sapiens, UniProt Q99697 72-157)
[2] = target: CRX (Homo sapiens, UniProt O43186 26-111, R41L)
[3] = target: PROP1 (Homo sapiens, UniProt O75360 56-141)
[4] = target: NKX3-2 (Homo sapiens, UniProt P78367 192-278, P234S)
[5] = target: NKX3-2 (Homo sapiens, UniProt P78367 192-278)
[6] = target: HOXD13 (Homo sapiens, UniProt P35453 263-343)
Chain of HOXD13 (Homo sapiens, UniProt P35453 263-343) (P35453 263-343): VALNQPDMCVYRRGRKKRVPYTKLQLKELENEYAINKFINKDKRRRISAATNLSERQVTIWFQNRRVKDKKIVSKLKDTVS

[7] = target: T1, PAX4 (Homo sapiens, UniProt O43316 9-242, F177V)
T1 sequence: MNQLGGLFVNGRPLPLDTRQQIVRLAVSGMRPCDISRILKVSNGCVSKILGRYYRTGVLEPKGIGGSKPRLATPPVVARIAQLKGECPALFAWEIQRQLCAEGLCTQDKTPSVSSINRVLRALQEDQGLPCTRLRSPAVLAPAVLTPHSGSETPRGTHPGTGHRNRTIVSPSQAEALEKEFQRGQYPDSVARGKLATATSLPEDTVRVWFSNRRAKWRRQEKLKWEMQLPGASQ

[8] = target: HOXD13 (Homo sapiens, UniProt P35453 263-343, T313A)
Chain of HOXD13 (Homo sapiens, UniProt P35453 263-343, T313A) (P35453 263-343 T313A): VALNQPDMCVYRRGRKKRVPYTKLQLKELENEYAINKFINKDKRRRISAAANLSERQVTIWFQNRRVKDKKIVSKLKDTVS

[9] = target: T2, PAX4 (Homo sapiens, UniProt O43316 9-242, F177Y)
T2 sequence: T1 sequence with V169Y

[10] = target: T3, PAX4 (Homo sapiens, UniProt O43316 9-242, R227W)
T3 sequence: T1 sequence with V169F, R219W

[11] = target: HOXA4 (Homo sapiens, UniProt Q00056 201-287)
Chain of HOXA4 (Homo sapiens, UniProt Q00056 201-287) (Q00056 201-287): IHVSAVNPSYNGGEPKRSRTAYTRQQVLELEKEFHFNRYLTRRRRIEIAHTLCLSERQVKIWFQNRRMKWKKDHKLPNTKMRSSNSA

[12] = target: HOXA4 (Homo sapiens, UniProt Q00056 201-287, W262F)
Chain of HOXA4 (Homo sapiens, UniProt Q00056 201-287, W262F) (Q00056 201-287 W262F): as the sequence (Q00056 201-287) above, with W62F counted along it

[13] = target: PROP1 (Homo sapiens, UniProt O75360 56-141, F88S)
Chain of PROP1 (Homo sapiens, UniProt O75360 56-141, F88S) (O75360 56-141 F88S): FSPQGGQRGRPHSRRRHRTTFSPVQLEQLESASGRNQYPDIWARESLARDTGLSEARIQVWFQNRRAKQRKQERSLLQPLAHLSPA

[14] = target: PRRX1 (Homo sapiens, UniProt P54821 80-166)
Chain of PRRX1 (P54821 80-166): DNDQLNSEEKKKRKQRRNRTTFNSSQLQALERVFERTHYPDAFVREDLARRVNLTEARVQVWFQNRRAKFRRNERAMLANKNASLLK

[15] = target: VAX1 (Homo sapiens, UniProt Q5SQQ9 86-172)
Chain of VAX1 (Homo sapiens, UniProt Q5SQQ9 86-172) (Q5SQQ9 86-172): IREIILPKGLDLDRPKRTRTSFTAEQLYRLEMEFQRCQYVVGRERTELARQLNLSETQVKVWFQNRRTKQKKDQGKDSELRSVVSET

[16] = target: VAX1 (Homo sapiens, UniProt Q5SQQ9 86-172, T142I)
Chain of VAX1 (Homo sapiens, UniProt Q5SQQ9 86-172, T142I) (Q5SQQ9 86-172 T142I): as the sequence (Q5SQQ9 86-172) above, with T57I counted along it

[17] = target: VAX1 (Homo sapiens, UniProt Q5SQQ9 86-172, K157R)
Chain of VAX1 (Homo sapiens, UniProt Q5SQQ9 86-172, K157R) (Q5SQQ9 86-172 K157R): as the sequence (Q5SQQ9 86-172) above, with K72R counted along it

[18] = target: HOXC10 (Homo sapiens, UniProt Q9NYD6 254-340, K271E)
Chain of HOXC10 (Q9NYD6 254-340 K271E): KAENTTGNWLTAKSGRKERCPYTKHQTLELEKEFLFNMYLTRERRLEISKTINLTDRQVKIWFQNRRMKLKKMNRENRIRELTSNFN

[19] = target: T4, NKX2-6 (Homo sapiens, UniProt A6NCS4 118-204, F151L)
T4 sequence: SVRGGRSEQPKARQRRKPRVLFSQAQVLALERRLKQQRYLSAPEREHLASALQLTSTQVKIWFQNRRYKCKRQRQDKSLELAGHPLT

[20] = target: T5, SIX6 (Homo sapiens, UniProt O95475 114-200, L167V)
T5 sequence: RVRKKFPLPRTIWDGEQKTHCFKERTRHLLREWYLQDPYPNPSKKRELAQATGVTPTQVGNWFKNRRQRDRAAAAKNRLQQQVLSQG

Chain of CRX (O43186 26-111 R41L): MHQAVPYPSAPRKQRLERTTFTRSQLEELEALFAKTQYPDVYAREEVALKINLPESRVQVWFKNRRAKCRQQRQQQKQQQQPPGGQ
Chain of PROP1 (Homo sapiens, UniProt O75360 56-141) (O75360 56-141): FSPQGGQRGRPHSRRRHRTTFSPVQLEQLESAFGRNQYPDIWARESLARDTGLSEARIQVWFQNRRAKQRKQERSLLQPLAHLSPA
Chain of NKX3-2 (Homo sapiens, UniProt P78367 192-278, P234S) (P78367 192-278 P234S): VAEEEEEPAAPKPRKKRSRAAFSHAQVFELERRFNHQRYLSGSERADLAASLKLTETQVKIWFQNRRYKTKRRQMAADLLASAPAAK
Chain of NKX3-2 (Homo sapiens, UniProt P78367 192-278) (P78367 192-278): as the sequence (P78367 192-278 P234S) above, with S43P counted along it

With CGAGATTA the binding signal [1] was 12.3 upbm affinity estimate (log intensity, higher = more binding, comparable within an allelic series) and the binding signal [2] was 12.4 upbm affinity estimate (log intensity, higher = more binding, comparable within an allelic series).
In the case of CGGATTTA, the binding signal [1] was 12.3 upbm affinity estimate (log intensity, higher = more binding, comparable within an allelic series) and the binding signal [2] was 12.3 upbm affinity estimate (log intensity, higher = more binding, comparable within an allelic series).
In the case of GGTTTATA, the binding signal [1] was 10.5 upbm affinity estimate (log intensity, higher = more binding, comparable within an allelic series) and the binding signal [3] was 7.99 upbm affinity estimate (log intensity, higher = more binding, comparable within an allelic series).
GATAAGCC was tested, and the binding signal [1] was 12.3 upbm affinity estimate (log intensity, higher = more binding, comparable within an allelic series) and the binding signal [2] was 12.4 upbm affinity estimate (log intensity, higher = more binding, comparable within an allelic series).
In the case of GGATTTAA, the binding signal [1] was 12.5 upbm affinity estimate (log intensity, higher = more binding, comparable within an allelic series).
ACGGTGCC was tested, and the binding signal [1] was 7.94 upbm affinity estimate (log intensity, higher = more binding, comparable within an allelic series), the binding signal [4] was 10.5 upbm affinity estimate (log intensity, higher = more binding, comparable within an allelic series) and the binding signal [5] was 10.5 upbm affinity estimate (log intensity, higher = more binding, comparable within an allelic series).
With CGATTTAA the binding signal [6] was 10.9 upbm affinity estimate (log intensity, higher = more binding, comparable within an allelic series).
In the case of TATTTAGA, the binding signal [6] was 10.6 upbm affinity estimate (log intensity, higher = more binding, comparable within an allelic series).
With ATTATATG the binding signal [7] was 10.6 upbm affinity estimate (log intensity, higher = more binding, comparable within an allelic series).
For ATTAAACA, the binding signal [6] was 11.3 upbm affinity estimate (log intensity, higher = more binding, comparable within an allelic series) and the binding signal [8] was 11.2 upbm affinity estimate (log intensity, higher = more binding, comparable within an allelic series).
With ATAATTCA the binding signal [7] was 10.7 upbm affinity estimate (log intensity, higher = more binding, comparable within an allelic series), the binding signal [9] was 11.1 upbm affinity estimate (log intensity, higher = more binding, comparable within an allelic series) and the binding signal [10] was 10.9 upbm affinity estimate (log intensity, higher = more binding, comparable within an allelic series).
ATTTCTTA was tested, and the binding signal [11] was 11.1 upbm affinity estimate (log intensity, higher = more binding, comparable within an allelic series).
With ATTGTATA the binding signal [7] was 10.5 upbm affinity estimate (log intensity, higher = more binding, comparable within an allelic series).
With ATCATGTC the binding signal [11] was 11 upbm affinity estimate (log intensity, higher = more binding, comparable within an allelic series) and the binding signal [12] was 10.3 upbm affinity estimate (log intensity, higher = more binding, comparable within an allelic series).
In the case of TAATAGCA, the binding signal [6] was 11 upbm affinity estimate (log intensity, higher = more binding, comparable within an allelic series), the binding signal [3] was 9.06 upbm affinity estimate (log intensity, higher = more binding, comparable within an allelic series) and the binding signal [13] was 7.3 upbm affinity estimate (log intensity, higher = more binding, comparable within an allelic series).
With ATATACAT the binding signal [7] was 10.6 upbm affinity estimate (log intensity, higher = more binding, comparable within an allelic series).
CGTTATTA was tested, and the binding signal [6] was 11.2 upbm affinity estimate (log intensity, higher = more binding, comparable within an allelic series) and the binding signal [8] was 11.1 upbm affinity estimate (log intensity, higher = more binding, comparable within an allelic series).
For CTCGTTAC, the binding signal [6] was 11.1 upbm affinity estimate (log intensity, higher = more binding, comparable within an allelic series) and the binding signal [8] was 10.9 upbm affinity estimate (log intensity, higher = more binding, comparable within an allelic series).
For AAGATTGT, the binding signal [11] was 10.7 upbm affinity estimate (log intensity, higher = more binding, comparable within an allelic series).
For AAGATAAC, the binding signal [11] was 10.8 upbm affinity estimate (log intensity, higher = more binding, comparable within an allelic series).
CTTAAAAG was tested, and the binding signal [11] was 10.4 upbm affinity estimate (log intensity, higher = more binding, comparable within an allelic series).
ATAACTAA was tested, and the binding signal [6] was 10.9 upbm affinity estimate (log intensity, higher = more binding, comparable within an allelic series) and the binding signal [8] was 11 upbm affinity estimate (log intensity, higher = more binding, comparable within an allelic series).
With ATGATATA the binding signal [7] was 10.7 upbm affinity estimate (log intensity, higher = more binding, comparable within an allelic series).
With ATTTTAAC the binding signal [6] was 11.2 upbm affinity estimate (log intensity, higher = more binding, comparable within an allelic series) and the binding signal [14] was 11.9 upbm affinity estimate (log intensity, higher = more binding, comparable within an allelic series).
TCCTTTAA was tested, and the binding signal [11] was 11.1 upbm affinity estimate (log intensity, higher = more binding, comparable within an allelic series).
For AAGTTATT, the binding signal [6] was 10.9 upbm affinity estimate (log intensity, higher = more binding, comparable within an allelic series), the binding signal [15] was 10.1 upbm affinity estimate (log intensity, higher = more binding, comparable within an allelic series) and the binding signal [8] was 10.8 upbm affinity estimate (log intensity, higher = more binding, comparable within an allelic series). The binding signal [16] was 9.9 upbm affinity estimate (log intensity, higher = more binding, comparable within an allelic series) and the binding signal [17] was 9.7 upbm affinity estimate (log intensity, higher = more binding, comparable within an allelic series).
With CTAATATA the binding signal [7] was 10.8 upbm affinity estimate (log intensity, higher = more binding, comparable within an allelic series), the binding signal [9] was 10.9 upbm affinity estimate (log intensity, higher = more binding, comparable within an allelic series) and the binding signal [10] was 10.9 upbm affinity estimate (log intensity, higher = more binding, comparable within an allelic series).
ATCGTAAC was tested, and the binding signal [6] was 11 upbm affinity estimate (log intensity, higher = more binding, comparable within an allelic series) and the binding signal [8] was 10.9 upbm affinity estimate (log intensity, higher = more binding, comparable within an allelic series).
In the case of ATTCAAGC, the binding signal [11] was 11 upbm affinity estimate (log intensity, higher = more binding, comparable within an allelic series).
In the case of AGTTTTAT, the binding signal [18] was 11.3 upbm affinity estimate (log intensity, higher = more binding, comparable within an allelic series).
For ACGAAATA, the binding signal [11] was 10.7 upbm affinity estimate (log intensity, higher = more binding, comparable within an allelic series).
AGTATACA was tested, and the binding signal [6] was 10.6 upbm affinity estimate (log intensity, higher = more binding, comparable within an allelic series) and the binding signal [8] was 10.7 upbm affinity estimate (log intensity, higher = more binding, comparable within an allelic series).
With CTTAGTTA the binding signal [11] was 11 upbm affinity estimate (log intensity, higher = more binding, comparable within an allelic series).
For AATATAGT, the binding signal [6] was 11 upbm affinity estimate (log intensity, higher = more binding, comparable within an allelic series) and the binding signal [8] was 11.1 upbm affinity estimate (log intensity, higher = more binding, comparable within an allelic series).
With TAAATGAA the binding signal [6] was 10.9 upbm affinity estimate (log intensity, higher = more binding, comparable within an allelic series) and the binding signal [8] was 10.9 upbm affinity estimate (log intensity, higher = more binding, comparable within an allelic series).
For AAAATTAA, the binding signal [6] was 10.9 upbm affinity estimate (log intensity, higher = more binding, comparable within an allelic series) and the binding signal [8] was 10.8 upbm affinity estimate (log intensity, higher = more binding, comparable within an allelic series).
CATATGTA was tested, and the binding signal [11] was 10.8 upbm affinity estimate (log intensity, higher = more binding, comparable within an allelic series).
In the case of GCAGTAAA, the binding signal [18] was 11.1 upbm affinity estimate (log intensity, higher = more binding, comparable within an allelic series).
In the case of AGCAAATC, the binding signal [11] was 10.9 upbm affinity estimate (log intensity, higher = more binding, comparable within an allelic series).
In the case of ATATAATC, the binding signal [7] was 10.6 upbm affinity estimate (log intensity, higher = more binding, comparable within an allelic series), the binding signal [15] was 10.1 upbm affinity estimate (log intensity, higher = more binding, comparable within an allelic series) and the binding signal [16] was 10.1 upbm affinity estimate (log intensity, higher = more binding, comparable within an allelic series). The binding signal [2] was 12.3 upbm affinity estimate (log intensity, higher = more binding, comparable within an allelic series) and the binding signal [17] was 9.94 upbm affinity estimate (log intensity, higher = more binding, comparable within an allelic series).
For GATTTGAA, the binding signal [11] was 10.8 upbm affinity estimate (log intensity, higher = more binding, comparable within an allelic series).
In the case of TGATAAAA, the binding signal [6] was 11.3 upbm affinity estimate (log intensity, higher = more binding, comparable within an allelic series) and the binding signal [8] was 11.2 upbm affinity estimate (log intensity, higher = more binding, comparable within an allelic series).
With ATATTATG the binding signal [7] was 10.7 upbm affinity estimate (log intensity, higher = more binding, comparable within an allelic series) and the binding signal [10] was 10.9 upbm affinity estimate (log intensity, higher = more binding, comparable within an allelic series).
AAGTGTTA was tested, and the binding signal [6] was 10.7 upbm affinity estimate (log intensity, higher = more binding, comparable within an allelic series) and the binding signal [19] was 10.7 upbm affinity estimate (log intensity, higher = more binding, comparable within an allelic series).
With CAAGATAA the binding signal [11] was 10.9 upbm affinity estimate (log intensity, higher = more binding, comparable within an allelic series).
For ATAACGAC, the binding signal [6] was 11 upbm affinity estimate (log intensity, higher = more binding, comparable within an allelic series) and the binding signal [8] was 10.8 upbm affinity estimate (log intensity, higher = more binding, comparable within an allelic series).
For ATAAACGA, the binding signal [6] was 11.4 upbm affinity estimate (log intensity, higher = more binding, comparable within an allelic series) and the binding signal [8] was 11.2 upbm affinity estimate (log intensity, higher = more binding, comparable within an allelic series).
In the case of AATCATAT, the binding signal [6] was 11 upbm affinity estimate (log intensity, higher = more binding, comparable within an allelic series) and the binding signal [8] was 11 upbm affinity estimate (log intensity, higher = more binding, comparable within an allelic series).
In the case of AGATATCT, the binding signal [20] was 10.8 upbm affinity estimate (log intensity, higher = more binding, comparable within an allelic series).
